This note sets out measurements from PubChem BioAssay (NCI).

Test [1] can be described thus: NCI Yeast Anticancer Drug Screen. Data for the rad50 strain (AID 155).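 Also: 0% = growth of vehicle-only cultures of the same strain.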 Particulars: S. cerevisiae rad50 strain growth inhibition, hits give high values. Put shortly:
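DNA repair mutant yeast, compound exposure, growth read-out; inhibition is taken relative to vehicle.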

The nature of test [2]: NCI Yeast Anticancer Drug Screen. Data for the mec2-1 strain (AID 157). Particulars: S. cerevisiae mec2-1 strain, hits give high values. The method, boiled down:
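Each compound was tested on mec2-1 yeast, a strain altered in DNA damage repair or cell cycle control. Growth inhibition is reported relative to vehicle.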

Test [3] in a line: NCI Yeast Anticancer Drug Screen. Data for the sgs1 mgt1 strain (AID 161).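 Also: 0% = growth of cultures given vehicle only.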 As to conditions: S. cerevisiae sgs1 mgt1 strain, hits give high values. Put shortly: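 Mutant yeast exposed to compound; growth scored against vehicle-only wells.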
Test [4] is described as follows: NCI Yeast Anticancer Drug Screen. Data for the cln2 rad14 strain (AID 165).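 Also: 0% = growth equal to vehicle treated cultures.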 Particulars: S. cerevisiae cln2 rad14 strain, hits give high values. Put shortly: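 Test compounds were added to cln2 rad14 yeast cultures; inhibition of growth was then determined by comparison with vehicle treatment.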
Test [5] can be described thus: NCI Yeast Anticancer Drug Screen. Data for the bub3 strain (AID 167). Particulars: S. cerevisiae bub3 mutant strain, hits give high values. The method, boiled down: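 In this screen, a yeast mutant lacking normal mitotic checkpoint function is challenged with compound. Relative growth versus vehicle gives the inhibition value.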
Test [6] is described as follows: NCI Yeast Anticancer Drug Screen. Data for the mlh1 rad18 strain (AID 175). Particulars: S. cerevisiae mlh1 rad18 strain growth inhibition, hits give high values. Put shortly:
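Inhibition values reflect reduced growth of mutant yeast versus vehicle-treated controls following compound exposure; the mutations affect DNA damage repair.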

[7] abbreviates: at 5.0 µM (retest, dose inferred, filed as 0.5).
The mark [8] stands for this setting: at 50.0 µM (retest, dose inferred, filed as 5.0).

The panel holds about 79,000 compounds, 15% with a hit somewhere; the sample as a whole holds those more often. Unmarked numbers belong to inactive results. The source made the active and inactive calls. Rule as the data show it: active = growth inhibition above about 70%; inactive = the rest.

With `Cc1ccc(-c2ccccc2)n1-c1cc(Cl)ccc1O`, the growth inhibition is 12% in test [1] (setting [7]); 99% (active) in test [1] (setting [8]); 99% (active) in test [1] (at 50.0 µM); 4% in test [2] (setting [7]); 99% (active) in test [2] (setting [8]); 99.2% (active) in test [2] (at 50.0 µM). Besides, the growth inhibition in test [3] (setting [7]) is -1%; in test [3] (setting [8]) it was 99% (active); in test [3] (at 50.0 µM), 99.2% (active); in test [4] (setting [7]), 8%; in test [4] (setting [8]) it was 99% (active); in test [4] (at 50.0 µM), 97.9% (active). The growth inhibition in test [5] (setting [7]) was 0%; in test [5] (setting [8]), 99% (active); in test [5] (at 50.0 µM), 99% (active); in test [6] (setting [7]), 10%; in test [6] (setting [8]), 99% (active); in test [6] (at 50.0 µM), 99.1% (active).
Consider `CN(C)c1ccc2c(NCCCCCCNc3ccnc4cc(N(C)C)ccc34)ccnc2c1`, for which the growth inhibition is 10% in test [1] (setting [7]); 95% (active) in test [1] (setting [8]); 84.5% (active) in test [1] (at 50.0 µM); 7% in test [2] (setting [7]); 97% (active) in test [2] (setting [8]); 91.2% (active) in test [2] (at 50.0 µM). For the same compound, the growth inhibition is 16% in test [3] (setting [7]); 98% (active) in test [3] (setting [8]); 53.4% in test [3] (at 50.0 µM); 1% in test [4] (setting [7]); 92% (active) in test [4] (setting [8]); 29.4% in test [4] (at 50.0 µM). The growth inhibition in test [5] (setting [7]) is -2%; in test [5] (setting [8]), 97% (active); in test [5] (at 50.0 µM), 30.5%; in test [6] (setting [7]), 14%; in test [6] (setting [8]), 95% (active); in test [6] (at 50.0 µM), -5.8%.
For `O=Nc1c(O)c2ccccc2c2ccc([N+](=O)[O-])cc12`, the growth inhibition is 21% in test [1] (setting [7]); 64% in test [1] (setting [8]); 69.8% in test [1] (at 50.0 µM); 48% in test [2] (setting [7]); 95% (active) in test [2] (setting [8]); 84.8% (active) in test [2] (at 50.0 µM). For the same compound, the growth inhibition in test [3] (setting [7]) is 35%; in test [3] (setting [8]) it was 87% (active); in test [3] (at 50.0 µM) it was 91.7% (active); in test [4] (setting [7]), 12%; in test [4] (setting [8]), 52%; in test [4] (at 50.0 µM), 42.9%. The growth inhibition in test [5] (setting [7]) is 20%; in test [5] (setting [8]), 65%; in test [5] (at 50.0 µM), 85.2% (active); in test [6] (setting [7]), 37%; in test [6] (setting [8]) it was 90% (active); in test [6] (at 50.0 µM) it was 88% (active).
In the case of `O=C(O)c1ccccc1C(c1ccccc1)c1ccccc1`, the growth inhibition in test [1] (setting [7]) was 15%; in test [1] (setting [8]), 62%; in test [1] (at 50.0 µM), 44.4%; in test [2] (setting [7]), -8%; in test [2] (setting [8]), 44%; in test [2] (at 50.0 µM) it was 65.2%. The growth inhibition was 26% in test [3] (setting [7]); 71% (active) in test [3] (setting [8]); 85.8% (active) in test [3] (at 50.0 µM); 13% in test [4] (setting [7]); 84% (active) in test [4] (setting [8]); 74.3% (active) in test [4] (at 50.0 µM). In addition, the growth inhibition was 25% in test [5] (setting [7]); 79% (active) in test [5] (setting [8]); 75.3% (active) in test [5] (at 50.0 µM); 6% in test [6] (setting [7]); 84% (active) in test [6] (setting [8]); 67% in test [6] (at 50.0 µM).
For the compound `CC(=O)CC(C)=O.CCN(CC)CC[C-]=O.[Pd+2]`, the growth inhibition in test [1] (setting [7]) is 1%; in test [1] (setting [8]) it was 54%; in test [1] (at 50.0 µM), 66.9%; in test [2] (setting [7]), 8%; in test [2] (setting [8]) it was 33%; in test [2] (at 50.0 µM), 70.8% (active). The growth inhibition in test [3] (setting [7]) was -5%; in test [3] (setting [8]), 22%; in test [3] (at 50.0 µM), 73.5% (active); in test [4] (setting [7]), 21%; in test [4] (setting [8]) it was 32%; in test [4] (at 50.0 µM), 9.6%. The growth inhibition was -1% in test [5] (setting [7]); 33% in test [5] (setting [8]); 76.5% (active) in test [5] (at 50.0 µM); 0% in test [6] (setting [7]); 54% in test [6] (setting [8]); 74.9% (active) in test [6] (at 50.0 µM).
In the case of `COC(O)C(=O)c1ccc2c(c1)CC1(C2)Cc2cc3c(cc2C1=O)CCC3` (configuration not stated), the growth inhibition is 28% in test [1] (setting [7]); 99% (active) in test [1] (setting [8]); 20.2% in test [1] (at 50.0 µM); 40% in test [2] (setting [7]); 99% (active) in test [2] (setting [8]); 23.9% in test [2] (at 50.0 µM). Besides, the growth inhibition in test [3] (setting [7]) was 33%; in test [3] (setting [8]), 98% (active); in test [3] (at 50.0 µM), 52.1%; in test [4] (setting [7]), 23%; in test [4] (setting [8]) it was 99% (active); in test [4] (at 50.0 µM), 57.4%. Also, the growth inhibition was 35% in test [5] (setting [7]); 99% (active) in test [5] (setting [8]); 31.6% in test [5] (at 50.0 µM); 41% in test [6] (setting [7]); 99% (active) in test [6] (setting [8]); 45.9% in test [6] (at 50.0 µM).
Take `O=C(SC(O)c1ccc(Cl)cc1)c1ccccc1` (configuration not stated): the growth inhibition in test [1] (setting [7]) was -7%; in test [1] (setting [8]) it was 58%; in test [1] (at 50.0 µM), 79.8% (active); in test [2] (setting [7]), -7%; in test [2] (setting [8]) it was 57%; in test [2] (at 50.0 µM), 74.5% (active). Moreover, the growth inhibition was -3% in test [3] (setting [7]); 68% in test [3] (setting [8]); 85.3% (active) in test [3] (at 50.0 µM); -4% in test [4] (setting [7]); 58% in test [4] (setting [8]); 22.9% in test [4] (at 50.0 µM). Besides, the growth inhibition is -5% in test [5] (setting [7]); 57% in test [5] (setting [8]); 64.9% in test [5] (at 50.0 µM); -8% in test [6] (setting [7]); 60% in test [6] (setting [8]); 81.8% (active) in test [6] (at 50.0 µM).
Turning to `N#CSCC(=O)c1ccc2ccccc2c1`, the growth inhibition in test [1] (setting [7]) is 67%; in test [1] (setting [8]) it was 99% (active); in test [1] (at 50.0 µM), 90.8% (active); in test [2] (setting [7]), 71% (active); in test [2] (setting [8]), 99% (active); in test [2] (at 50.0 µM), 92.1% (active). The growth inhibition was 97% (active) in test [3] (setting [7]); 99% (active) in test [3] (setting [8]); 93.5% (active) in test [3] (at 50.0 µM); 68% in test [4] (setting [7]); 98% (active) in test [4] (setting [8]); 91% (active) in test [4] (at 50.0 µM). The growth inhibition was 97% (active) in test [5] (setting [7]); 98% (active) in test [5] (setting [8]); 90.5% (active) in test [5] (at 50.0 µM); 57% in test [6] (setting [7]); 99% (active) in test [6] (setting [8]); 91.3% (active) in test [6] (at 50.0 µM).
For `O=C(O)CN(CC(=O)O)C1CCCCC1N1CC(=O)OC(=O)C1` (configuration not stated), the growth inhibition in test [1] (setting [7]) is 35%; in test [1] (setting [8]), 35%; in test [1] (at 50.0 µM) it was 74.3% (active); in test [2] (setting [7]), 17%; in test [2] (setting [8]), 17%; in test [2] (at 50.0 µM), 81.1% (active). Further, the growth inhibition is 26% in test [3] (setting [7]); 26% in test [3] (setting [8]); 75% (active) in test [3] (at 50.0 µM); 3% in test [4] (setting [7]); 3% in test [4] (setting [8]); 64.3% in test [4] (at 50.0 µM). The growth inhibition was -7% in test [5] (setting [7]); -7% in test [5] (setting [8]); 80.3% (active) in test [5] (at 50.0 µM); 25% in test [6] (setting [7]); 25% in test [6] (setting [8]); 76% (active) in test [6] (at 50.0 µM).
